# Laboratory results reported in PubChem BioAssay AID1063 (University of Pittsburgh Molecular Library Screening Center, 2008).
# Screen size: about 200,000 compounds; about 18,000 (9%) were called active. Cut-off read from the data, not from the text of the source: active = inhibition above about 50%; inactive = the rest. For the sample, actives were picked, then their nearest neighbours and some compounds at random.
# Experiment: antileishmanial activity against promastigotes – primary screen (AID 1063);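 note: promastigotes grown with compound for 44 hours at 28 °C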
# Conditions: Leishmania major promastigotes, resazurin fluorescence viability; at 10 µM; active compounds read high
row,Compound,inhibition
1,CCCCN(C(=O)COc1ccc(NC(C)=O)cc1)C1CCS(=O)(=O)C1 (stereo not given),-9.97% (inactive)
2,CCOC(=O)c1ccc(NC(=O)c2cc(=O)[nH]c3ccccc23)cc1,-7.03% (inactive)
3,Nc1cccc(CCc2nc3ccccc3[nH]2)c1,-2.96% (inactive)
4,CC1CCN(C(=S)c2cccc(O)c2)CC1,0.69% (inactive)
5,C/C=C/c1ccc(OCCCCN2CCC(C)CC2)c(OC)c1,95.6% (active)
6,COc1ccccc1CC(NC(C)=O)C(=O)NC1CCN(C(=O)Nc2ccccc2Cl)CC1 (stereo not given),-3.45% (inactive)
7,Cc1ccccc1OCCOc1ccc([N+](=O)[O-])cc1/C=N/n1cnnc1,37.6% (inactive)
8,CC1(C)CC(CC(=O)O)C(=O)O1 (stereo not given),-2.75% (inactive)
9,Cc1ccc(C(=O)NC(=S)NCc2cccnc2)cc1,2.7% (inactive)
10,CCN(CC)CCNC(=O)c1sc2ncn(CC(=O)Nc3ccc(C)c(Cl)c3)c(=O)c2c1C,87.1% (active)
11,CCCCn1c(N)c(N2CCOCC2)c(=O)n(CC(=O)NCCc2ccccc2)c1=O,1.59% (inactive)
12,Cc1cc(N2CCN(Cc3ccc4c(c3)OCO4)CC2)n2ncnc2n1,12.7% (inactive)
13,Cc1ccc(C2CCN(C(=S)Nc3cccc(Cl)c3)C2)cc1 (stereo not given),0.88% (inactive)
14,Brc1ccc(-c2csc(N/N=C/c3ccc4c(c3)OCO4)n2)cc1,1.9% (inactive)
15,COc1ccc(CN2CCCC(C(=O)c3ccc(Cl)cc3)C2)cc1Cn1cncn1 (stereo not given),32% (inactive)
16,CCOC(=O)C1(Cc2ccc(Cl)cc2)CCN(C(=O)C2=NNC(=O)CC2)CC1,0.36% (inactive)
17,COC(=O)c1ccc(C2CC(=O)Nc3cc(OC)c(OC)cc32)cc1 (stereo not given),53.2% (active)
18,COc1ccc(/C=N/NC(=O)c2ccncc2)cc1CN1CCCc2ccccc21,63.4% (active)
19,COc1cccc(-n2c(=O)c3c(C)c(C(=O)N(C)C)sc3n(CC(=O)NCCc3ccc(OC)c(OC)c3)c2=O)c1,2.17% (inactive)
20,N#C/C(C(=S)Nc1ccccc1)=C1/NN=C(N2CCOCC2)N1c1ccccc1,4.1% (inactive)
21,CCn1c(COc2ccc(OC)cc2)nnc1SCC(=O)Nc1cc(OC)ccc1OC,60.8% (active)
22,CC/C(=N\NC(=S)NC(C)C)c1ccc(OC(F)F)cc1,16.9% (inactive)
23,O=C(NNS(=O)(=O)c1ccc(Cl)cc1)C1CCN(Cc2ccccc2)CC1,95.9% (active)
24,CC(CNc1ccc([N+](=O)[O-])c2cccnc12)Nc1c([N+](=O)[O-])cc(C(F)(F)F)cc1[N+](=O)[O-] (stereo not given),76.9% (active)

row,Compound,inhibition
1,Cn1c(=O)c2c(nc(SCC(=O)Nc3ccccc3N3CCCCC3)n2C)n(C)c1=O,31% (inactive)
2,O=C(Nc1ccc(Br)cn1)c1ccc([N+](=O)[O-])o1,100% (active)
3,O=C1CC(c2cccc(F)c2)C2=C(CCCC2=O)N1 (stereo not given),-5.73% (inactive)
4,CCN1CCN(c2ccc(NC(=O)c3cnccn3)cc2)CC1,-5.28% (inactive)
5,CCC(C)CN1CCC(CO)(Cc2ccccc2Cl)CC1 (stereo not given),82.2% (active)
6,C=CCNc1nnc(SCC(=O)N2CCCCC2)c2ccccc12,54.3% (active)
7,COc1ccc(-c2nn(-c3ccccc3)cc2/C=C\C(=O)N2CCOCC2)cc1[N+](=O)[O-],12.4% (inactive)
8,CCSc1ccccc1C(=O)Nc1ccc2c(c1)OCO2,7.96% (inactive)
9,O=C(Nc1ccccc1)N(Cc1cccnc1)Cc1ccco1,4.43% (inactive)
10,Cc1noc(C)c1CSCC(=O)Nc1nc2ccc(Oc3ccccc3)cc2s1,2.23% (inactive)
11,O=C(NCCOc1ccccc1F)Nc1ccc(Br)cc1,1.12% (inactive)
12,O=C(Nc1ccc([N+](=O)[O-])cc1)C1CC12CCC2 (stereo not given),2.36% (inactive)
13,CCN(C(=O)Cc1nc(N)n[nH]1)C1(C(=O)Nc2ccccc2)CCCCC1,-8.2% (inactive)
14,O=C(CSc1nnc(C2CC2)n1Cc1ccccc1)Nc1cccnc1Cl,3.75% (inactive)
15,CCOC(=O)c1cc2c(=O)[nH]c(C(Cl)(Cl)Cl)nc2o1,-8.22% (inactive)
16,COc1ccc(NC(=O)COc2ccc(C(=O)OCC(=O)N(C)C3CCS(=O)(=O)C3)cc2OC)cc1 (stereo not given),2.14% (inactive)
17,CC(C)CN1CCNC(=O)C1CC(=O)N(C)CC1CCOCC1 (stereo not given),9.06% (inactive)
18,COc1cccc(NC(=S)N(Cc2ccc(C)cc2)Cc2ccccn2)c1,94.4% (active)
19,CCc1c(C)nc2cc(-c3cccs3)[nH]n2c1=O,6.8% (inactive)
20,O=C(Nc1ccc(S(=O)(=O)N2CCc3ccccc3C2)cc1)c1ccccc1,-4.05% (inactive)
21,Cc1noc(C)c1COc1ccc2ccc(=O)oc2c1,-4.27% (inactive)
22,COc1ccc(OC)c(-n2c(=S)[nH]c3cc(C(=O)N4CCCCC4)ccc3c2=O)c1,-7.75% (inactive)
23,Cc1cc(NS(=O)(=O)c2ccc(NC(=O)c3cccc(OC(F)F)c3)cc2)nc(C)n1,-1.79% (inactive)
24,COc1ccc([N+](=O)[O-])cc1NC(=O)COC(=O)/C=C/c1ccco1,-8.41% (inactive)

row,Compound,inhibition
1,Cc1nc(NC(=O)c2cccc(Cl)c2)sc1-c1csc(Nc2cccc(Cl)c2)n1,6.25% (inactive)
2,CCOC(=O)N1CCN(C(=S)Nc2ccc(C)cc2C)CC1,-7.01% (inactive)
3,Cc1ccc2c(c1)N(CC(=O)N(Cc1ccccn1)Cc1ccco1)C(=O)C(C(C)C)O2 (stereo not given),75.7% (active)
4,Cn1c(N)cc(-c2ccc(F)cc2)c(C#N)c1=O,0.6% (inactive)
5,Cc1cc(C)n2nc(C(=O)N(C)C(c3ccccc3)c3ccccc3)nc2n1,0.1% (inactive)
6,CSc1nc2nc(-c3cccc(C(F)(F)F)c3)ccn2n1,-7.55% (inactive)
7,O=C(CSc1nc(O)c(Cc2ccccc2)c(=O)[nH]1)Nc1nc2c(s1)CCCC2,2.85% (inactive)
8,Oc1ccc(Cl)cc1/C=N/c1nc2ccccc2[nH]1,63% (active)
9,O=C(Nc1ccc(F)cc1)C1CCN(C(=O)c2ccc([N+](=O)[O-])cc2)CC1,5.08% (inactive)
10,CCC(C)N(C)C1CCN(C(=S)Nc2ccc(OC)cc2)CC1 (stereo not given),34.2% (inactive)
11,Cc1ccc(-c2noc(CCC(N)=O)n2)cc1,-4.98% (inactive)
12,CN(C)c1ccc(/C=N/NC(=O)C(O)c2ccc(Br)cc2)cc1 (stereo not given),4.17% (inactive)
13,Cc1ccccc1NS(=O)(=O)CCCCC(Cl)(Cl)Cl,5.47% (inactive)
14,Cc1ccccc1-n1c(C)cc(/C=C2\NC(=O)NC2=O)c1C,7.26% (inactive)
15,Cc1ccc(CN(C)CC(=O)Nc2cccc([N+](=O)[O-])c2)o1,8.58% (inactive)
16,O=C(c1cccc(C(=O)N2CCN(c3ccc(F)cc3)CC2)c1)N1CCN(c2ccc(F)cc2)CC1,-10.6% (inactive)
17,Cc1ccc(COc2ccc(/C=N/NC(=O)CN3CCCCC3)cc2)cc1,5.55% (inactive)
18,Cc1ccc(-c2csc(-c3c[nH]c4ccccc34)n2)cc1,-3.69% (inactive)
19,COc1ccc(NC(=S)Nc2ccc(S(N)(=O)=O)cc2)c(C)c1,5.95% (inactive)
20,Cc1cccc(/C(N)=N/OC(=O)c2ccccc2Cl)c1,16.9% (inactive)
21,COC(=O)CNC(=O)c1ccc(OC2CCN(C(=O)C3CC3)CC2)cc1,-6.39% (inactive)
22,CCCNS(=O)(=O)c1ccc2c(c1)CCCN2C(C)=O,-1.63% (inactive)
23,O=C(CSc1nncs1)NC1CCCc2ccccc21 (stereo not given),-8.28% (inactive)
24,NC(=O)c1ccc(NC(=O)COC(=O)c2c3c(nc4ccccc24)/C(=C\c2ccc4c(c2)OCO4)CCC3)cc1,18.2% (inactive)

row,Compound,inhibition
1,CCN1CCN(Cc2nc3c(c(=O)n(C)c(=O)n3C)n2CC(=O)c2ccccc2)CC1,1.75% (inactive)
2,O=c1cc(CN2CCN(c3cccc(Cl)c3)CC2)c2cc3c(cc2o1)CCCC3,5.66% (inactive)
3,N/C(=N\OC(=O)c1ccc2c(c1)OCO2)c1ccc(Br)cc1,1.57% (inactive)
4,Cc1cc(C(=O)OC(C)C(=O)Nc2cccc(S(=O)(=O)N3CCOCC3)c2)c(C)o1 (stereo not given),99.7% (active)
5,COc1ccc(-c2csc(N3CCN(Cc4ccc5c(c4)OCO5)CC3)n2)cc1,76.3% (active)
6,Clc1ccc(CN2CCN(/N=C/c3cccnc3)CC2)cc1,8.51% (inactive)
7,CC(=O)c1ccc(OCCN2CCOCC2)cc1,-0.55% (inactive)
8,O=C(/C=C/c1ccc(F)cc1)NCCNC(=O)/C=C/c1ccc(F)cc1,-1.31% (inactive)
9,O=C1/C(=C/c2cccs2)CCC1C1CCCC1 (stereo not given),-9.7% (inactive)
10,CCNC(=O)COc1cc(C)c(Br)c(C)c1,-1.41% (inactive)
11,Cc1c(C2=CCN(S(=O)(=O)c3ccc(Cl)cc3)CC2)c2ccccc2n1C,54.9% (active)
12,COc1ccc(C(=O)O/N=C(\N)Cc2ccc(Cl)cc2Cl)cc1OC,71.9% (active)
13,O=C(CC12CC3CC(CC(C3)C1)C2)NCc1ccco1,-4.33% (inactive)
14,O=[N+]([O-])c1ccccc1OCCCCN1CCCCC1,82.4% (active)
15,CCOC(=O)c1oc2ccccc2c1NC(=O)c1cccs1,-2.52% (inactive)
16,COCCNCCOCCOc1cccc(OC)c1,1.86% (inactive)
17,CCOc1ccc2nc(Cl)c(C3CC(c4ccccc4)=NN3C(=O)c3cccs3)cc2c1 (stereo not given),66.5% (active)
18,CCCCNC(=O)Nc1c(C)cc(SC#N)cc1C,-2.51% (inactive)
19,CCOC(=O)CCNC(=O)N1CCCC(C(=O)c2ccccc2SC)C1 (stereo not given),-1.7% (inactive)
20,CC(O)CN(Cc1ccc(Cl)cc1)CC(C)O (stereo not given),-7.47% (inactive)
21,CCn1ccnc1CN1CCCC(C(=O)c2ccc3c4c(cccc24)CC3)C1 (stereo not given),40% (inactive)
22,CC12CCC(C(=O)N(c3cccc(Cl)c3)C1=O)C2(C)C (stereo not given),-2.92% (inactive)
23,COc1ccc(C2OCC3(CO2)SC(=O)NC3=O)cc1OC (stereo not given),-7.62% (inactive)
